# Measured values: article PMC7819943, “Rice protein-binding microarrays: a tool to detect cis-acting elements near promoter regions in rice”
# In all, about 39,000 sequences were measured (“fluorescence intensity (a.u.)”: median about 4,300, highest 2% from about 39,000 on). The list comes from a sample in which the highest values are over-represented; it also holds similar and randomly drawn sequences.
# Target: T1, OsSMF1 (Oryza sativa, UniProt Q6ZLB0 1-436)
# T1 sequence: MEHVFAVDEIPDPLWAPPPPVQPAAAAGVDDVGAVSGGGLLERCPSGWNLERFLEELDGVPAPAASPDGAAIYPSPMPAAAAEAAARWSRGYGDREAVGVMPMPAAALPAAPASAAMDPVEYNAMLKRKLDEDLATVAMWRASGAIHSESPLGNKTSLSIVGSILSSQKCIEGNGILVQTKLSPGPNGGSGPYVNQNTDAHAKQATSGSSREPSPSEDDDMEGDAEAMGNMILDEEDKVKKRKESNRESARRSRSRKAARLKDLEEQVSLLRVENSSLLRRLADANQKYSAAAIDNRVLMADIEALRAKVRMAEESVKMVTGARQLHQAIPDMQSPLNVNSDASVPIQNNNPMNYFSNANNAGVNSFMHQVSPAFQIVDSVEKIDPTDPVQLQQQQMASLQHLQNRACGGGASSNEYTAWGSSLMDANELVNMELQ
# Experiment: protein-binding microarray (RPBM); PBS, 2% BSA, 51.3 ng/ul salmon testes DNA, 50 uM zinc acetate, 200 nM TF, 25 C, 1 h; high values mean tight binding
# Conditions: protein: recombinant; tags: N-terminal polyhistidine and DsRed monomer fusion (pET32a); chain copies: 2; label: CyDye5-dUTP incorporated in the synthesized complementary strand; 3' TTTTT single-stranded linker to array surface; dsDNA, one strand shown
# Method in brief: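 Transcription factors were made in E. coli BL21-CodonPlus as N-terminal fusions to a polyhistidine tag and DsRed, then purified on Ni–NTA. After primer extension with Cy5-dUTP and blocking with 2% BSA, a custom Agilent array was exposed for 1 h at 25 °C to 200 nM protein in PBS, 2% BSA, salmon testes DNA and 50 µM zinc acetate. Washed arrays were scanned on an Axon 4000B, and the binding signal is per-feature fluorescence intensity in arbitrary units.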
row,Sequence,binding signal
1,CGGAGTGGCCAGCGTGGTGACAAGCGCGACGTGGCGGCTTCGGAGTCACCTAGTGCAG,6830 fluorescence intensity (a.u.)
2,GACGGCGCGGTCGACCCGCCGTCTGCCACGTCAGCTTGCCCGGAGTCACCTAGTGCAG,27400 fluorescence intensity (a.u.)
3,TTAGGCCAAGTATGGGGTTGGGGCTATGGAGGAGAAGGGCCGGAGTCACCTAGTGCAG,3320 fluorescence intensity (a.u.)
4,TCCTCCTCGTCGTCATCTCCAACTCCCTCCCGCTCCCTTCCGGAGTCACCTAGTGCAG,5660 fluorescence intensity (a.u.)
5,TACTGTAGCACCACATTGTCAATCATGGCGCAATTATGCTCGGAGTCACCTAGTGCAG,12900 fluorescence intensity (a.u.)
6,GCTAGCGCGCATTGACCAAGATCCGATTTGTATGCTAGTGCGGAGTCACCTAGTGCAG,4060 fluorescence intensity (a.u.)
7,TCATCATCATCATCATTATTAAAGTAAATTTCAGAAAACTCGGAGTCACCTAGTGCAG,21600 fluorescence intensity (a.u.)
8,TATATCTAGTTTGCTCAGACCTACTGCTATTTCTTTCTGACGGAGTCACCTAGTGCAG,41200 fluorescence intensity (a.u.)
9,CTAGCTTTGAGGTGGAGGTGGTGGTGGAGGAGGAGGAGGACGGAGTCACCTAGTGCAG,3340 fluorescence intensity (a.u.)
10,TGCGTGTTTGATGATATACACGTGCGTATATGTCTACCGTCGGAGTCACCTAGTGCAG,3880 fluorescence intensity (a.u.)
11,ATCTAATTGCCACATAAGCACTACGTCAATAACACGTTAGCGGAGTCACCTAGTGCAG,10100 fluorescence intensity (a.u.)
12,CCATGTAAGTGCCACGTCAACGCCACGTGGATCGAAGACTCGGAGTCACCTAGTGCAG,55500 fluorescence intensity (a.u.)
13,GATCGTCGCGTCGTCGGCGTTGGCATCGGCATCCATGTGCCGGAGTCACCTAGTGCAG,3830 fluorescence intensity (a.u.)
14,TTGGCCGGTAACGCGTCATGACTCATGAGCTACTGGACTTCGGAGTCACCTAGTGCAG,9990 fluorescence intensity (a.u.)
15,CCACTGGCGACCGCCACGTCGACCTGGCGTGGGACCTCATCGGAGTCACCTAGTGCAG,8920 fluorescence intensity (a.u.)
16,GAGAATTTGCTACTAATTGACTTACCAATTTGGAATTTACCGGAGTCACCTAGTGCAG,46100 fluorescence intensity (a.u.)
17,CTTGCGATGCGTGGTGAGTGGTGACTGTAATGTAATGGAACGGAGTCACCTAGTGCAG,3450 fluorescence intensity (a.u.)
18,GGAGTATCCATGCCAGCTAAGCGAGTTGTACAAGGCAAGCCGGAGTCACCTAGTGCAG,5690 fluorescence intensity (a.u.)
19,CATGTCAGGACGCCACGTCATCATGCTCTCTCTTTCCCCTCGGAGTCACCTAGTGCAG,33600 fluorescence intensity (a.u.)
20,GGTTTTAACCCCGATTTCGTTCGACGTGGCGGCTGAGTCACGGAGTCACCTAGTGCAG,10800 fluorescence intensity (a.u.)
21,TTTTCGCTGAGGTGGCAGGTTAACTTGTCTGCTTTCGGCCCGGAGTCACCTAGTGCAG,39300 fluorescence intensity (a.u.)
22,TGTGACACATGTTACACATAATTATTATGTGAGTGGTAAACGGAGTCACCTAGTGCAG,4020 fluorescence intensity (a.u.)

row,Sequence,binding signal
1,GCTAGCTATTGTTGATTTGTCGTGTTGTAATATATACACTCGGAGTCACCTAGTGCAG,4680 fluorescence intensity (a.u.)
2,CGACGCGGCGGCGAAAAGTCGGCGAACTGCGGCGAGGTGGCGGAGTCACCTAGTGCAG,30100 fluorescence intensity (a.u.)
3,TCCCCGTCTTTTCCTTCCGCCTCACCAACCTCGTCTCGTCCGGAGTCACCTAGTGCAG,3330 fluorescence intensity (a.u.)
4,GCCCTGTTCCCTGCAGAGAATCATTATATACTCCCTCCAACGGAGTCACCTAGTGCAG,48100 fluorescence intensity (a.u.)
5,ACGCAGTCACGCAGACCACAGGGCGATGCAGCGGACCGACCGGAGTCACCTAGTGCAG,40900 fluorescence intensity (a.u.)
6,GCAGCTGAAGTGGACCTGTCAGCAAGTAAAGCCAAGAGGCCGGAGTCACCTAGTGCAG,3470 fluorescence intensity (a.u.)
7,CACCCGCGTGTATGCCAGCTAGGCTTGGCTCCGACGTGGACGGAGTCACCTAGTGCAG,4790 fluorescence intensity (a.u.)
8,AGATGGGCTTGAGAATGTGATGTCTCGTTTAATTGGGCCCCGGAGTCACCTAGTGCAG,3310 fluorescence intensity (a.u.)
9,AAAGAGATTATGCGGATATGCCCTTGCAAACCGGGGCAGTCGGAGTCACCTAGTGCAG,49900 fluorescence intensity (a.u.)
10,GACAACCGAACACGTCGAGCCAGCGAATGATGAAACCCCACGGAGTCACCTAGTGCAG,31800 fluorescence intensity (a.u.)
11,TGGCACATTCTCATCGTATTTTCTTGTTGCTCTATGTATGCGGAGTCACCTAGTGCAG,3180 fluorescence intensity (a.u.)
12,TCCTTGATCCTTTATTTGATATTTGTTTAGATATATAATTCGGAGTCACCTAGTGCAG,37900 fluorescence intensity (a.u.)
13,ATTAAGCCCTCAATCGGCACAGGCGAGGAGTTCTCATCACCGGAGTCACCTAGTGCAG,12000 fluorescence intensity (a.u.)
14,GGGCACTCGAACCATCTAGTGCAGACGTGGTAACTGGCGCCGGAGTCACCTAGTGCAG,5510 fluorescence intensity (a.u.)
15,GTTGGGGCGCCTCTGGGGCTGTCCACGTCGGATAGCTACACGGAGTCACCTAGTGCAG,20700 fluorescence intensity (a.u.)
16,CTGGACAGGAAGCAAAGCTCCTGACACGCCCAGCCGTCCCCGGAGTCACCTAGTGCAG,3220 fluorescence intensity (a.u.)
17,CCAGCCCCGCGCCGGCCGCCGTCCGTCCGCCCGCGCGCGGCGGAGTCACCTAGTGCAG,3540 fluorescence intensity (a.u.)
18,GCTCCTCACCCGCCGTGAACCCAACCCACATCCGCTGACGCGGAGTCACCTAGTGCAG,3300 fluorescence intensity (a.u.)
19,GTGTGAAACTCATACAAATATAAAATTACTGAACTACCGTCGGAGTCACCTAGTGCAG,49600 fluorescence intensity (a.u.)
20,AAATATAGAGATTTATTAACATAACAGCCTATCCACGTGGCGGAGTCACCTAGTGCAG,17200 fluorescence intensity (a.u.)
21,CACCTATCCATCCATCCATGTGTGGTGTCGTGTCAGCGTTCGGAGTCACCTAGTGCAG,6950 fluorescence intensity (a.u.)
22,TGCCAATGGTGTGTGCAATTGCAACATGCGTTTGGTTGTGCGGAGTCACCTAGTGCAG,4100 fluorescence intensity (a.u.)
